# Legend:
# Test in all cases: DAPPL (digital affinity profiling via proximity ligation, sequencing); 10 mM Tris-HCl pH 7.5, 50 mM NaCl, 1 mM DTT, 4% glycerol, room temperature, 30 min; GST-TFs on glutathione beads, 16-mer random dsDNA library, 0.1% formaldehyde crosslink after washing; high values mean tight binding
# Conditions in all cases: protein: recombinant; tags: N-terminal GST; dsDNA, one strand shown
# FLI1 = molecular target: T1, FLI1 (Homo sapiens, UniProt Q01543 1-452)
# T1 sequence: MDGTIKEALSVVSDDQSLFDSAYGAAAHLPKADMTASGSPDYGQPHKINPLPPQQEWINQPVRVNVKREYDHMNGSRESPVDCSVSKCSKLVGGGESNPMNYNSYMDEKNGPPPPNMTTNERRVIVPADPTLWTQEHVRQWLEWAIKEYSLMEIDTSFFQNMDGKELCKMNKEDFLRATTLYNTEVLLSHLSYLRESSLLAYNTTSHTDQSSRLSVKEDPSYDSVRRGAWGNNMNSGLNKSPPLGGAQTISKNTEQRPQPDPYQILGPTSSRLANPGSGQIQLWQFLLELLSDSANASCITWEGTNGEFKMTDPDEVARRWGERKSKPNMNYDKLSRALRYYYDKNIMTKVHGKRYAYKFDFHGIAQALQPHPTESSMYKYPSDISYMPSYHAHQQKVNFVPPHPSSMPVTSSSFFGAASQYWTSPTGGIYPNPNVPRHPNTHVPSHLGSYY
# Method in brief: (§1)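 Sequencing on an Illumina NextSeq500 followed washing, crosslinking with 0.1% formaldehyde, proximity ligation (BsaI/T4 ligase, 1 h, 37 °C) and PCR amplification of pools that had been incubated for 30 min at room temperature with 200 nmole of a random double-stranded 16-mer DNA library in Tris/NaCl/DTT/glycerol buffer. Each pool held DNA-barcoded human transcription factors, expressed in yeast as GST fusions and captured on glutathione beads, plus a tag-only sample. Binding signal is a hexamer's read frequency for a factor divided by its frequency in the tag-only sample.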
# ELK1 = molecular target: T2, ELK1 (Homo sapiens, UniProt P19419 1-428)
# T2 sequence: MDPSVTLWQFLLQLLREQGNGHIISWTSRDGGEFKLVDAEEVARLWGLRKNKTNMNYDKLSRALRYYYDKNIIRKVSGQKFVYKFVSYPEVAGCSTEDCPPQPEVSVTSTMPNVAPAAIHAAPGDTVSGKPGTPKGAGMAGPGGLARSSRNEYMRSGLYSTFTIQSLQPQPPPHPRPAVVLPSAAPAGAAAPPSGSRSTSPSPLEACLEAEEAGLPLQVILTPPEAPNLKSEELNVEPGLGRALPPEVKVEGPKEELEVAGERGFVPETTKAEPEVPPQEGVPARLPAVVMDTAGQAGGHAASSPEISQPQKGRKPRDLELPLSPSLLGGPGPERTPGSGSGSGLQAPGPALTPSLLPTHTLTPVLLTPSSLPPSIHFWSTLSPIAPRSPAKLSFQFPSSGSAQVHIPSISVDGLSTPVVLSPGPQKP
# Method in brief: as §1
# GABPA = molecular target: T3, GABPA (Homo sapiens, UniProt Q06546 1-454)
# T3 sequence: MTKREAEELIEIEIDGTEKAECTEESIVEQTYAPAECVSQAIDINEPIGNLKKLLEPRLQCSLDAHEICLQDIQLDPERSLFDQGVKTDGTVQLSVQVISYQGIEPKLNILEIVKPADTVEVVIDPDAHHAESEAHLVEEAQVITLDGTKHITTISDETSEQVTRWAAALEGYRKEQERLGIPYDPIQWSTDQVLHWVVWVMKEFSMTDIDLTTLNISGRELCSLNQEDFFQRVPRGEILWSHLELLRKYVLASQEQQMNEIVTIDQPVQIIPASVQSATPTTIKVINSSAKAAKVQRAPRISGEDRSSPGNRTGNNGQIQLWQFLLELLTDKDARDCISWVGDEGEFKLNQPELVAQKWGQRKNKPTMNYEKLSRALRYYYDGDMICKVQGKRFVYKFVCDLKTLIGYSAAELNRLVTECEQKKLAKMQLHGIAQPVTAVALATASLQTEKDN
# Method in brief: as §1
# ERG = molecular target: T4, ERG (Homo sapiens, UniProt P11308 1-479)
# T4 sequence: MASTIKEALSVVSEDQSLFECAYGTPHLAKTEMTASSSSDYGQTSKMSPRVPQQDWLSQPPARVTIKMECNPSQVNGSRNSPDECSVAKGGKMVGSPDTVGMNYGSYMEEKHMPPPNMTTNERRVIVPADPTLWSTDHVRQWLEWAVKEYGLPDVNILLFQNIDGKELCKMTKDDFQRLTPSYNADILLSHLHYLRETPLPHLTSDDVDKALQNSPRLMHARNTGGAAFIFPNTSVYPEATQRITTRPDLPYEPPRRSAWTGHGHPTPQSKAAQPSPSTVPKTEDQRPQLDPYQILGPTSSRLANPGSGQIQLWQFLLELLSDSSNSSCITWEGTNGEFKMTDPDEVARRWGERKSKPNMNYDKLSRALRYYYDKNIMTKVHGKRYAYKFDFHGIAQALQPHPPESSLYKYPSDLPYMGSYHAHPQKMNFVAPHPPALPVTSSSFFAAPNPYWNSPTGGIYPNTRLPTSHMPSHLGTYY
# Method in brief: as §1
# ELF1 = ELF1 (Homo sapiens, UniProt P32519 1-619)
# Method in brief: as §1
# EHF = molecular target: T5, EHF (Homo sapiens, UniProt Q9NZC4 1-300)
# T5 sequence: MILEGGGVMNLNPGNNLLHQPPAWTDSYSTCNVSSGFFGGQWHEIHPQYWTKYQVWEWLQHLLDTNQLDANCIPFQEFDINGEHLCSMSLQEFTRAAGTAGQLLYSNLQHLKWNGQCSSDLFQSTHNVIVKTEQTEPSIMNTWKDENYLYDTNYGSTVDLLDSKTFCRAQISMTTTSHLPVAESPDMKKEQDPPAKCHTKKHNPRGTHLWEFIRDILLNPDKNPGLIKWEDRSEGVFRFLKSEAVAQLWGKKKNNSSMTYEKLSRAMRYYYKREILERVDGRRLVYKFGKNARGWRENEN
# Method in brief: as §1
# SPI1 = SPI1 (Homo sapiens, UniProt P17947 1-270)
# Method in brief: as §1
# SPIB = SPIB (Homo sapiens, UniProt Q01892 1-262)
# Method in brief: as §1
# ELK3 = molecular target: T6, ELK3 (Homo sapiens, UniProt P41970 1-407)
# T6 sequence: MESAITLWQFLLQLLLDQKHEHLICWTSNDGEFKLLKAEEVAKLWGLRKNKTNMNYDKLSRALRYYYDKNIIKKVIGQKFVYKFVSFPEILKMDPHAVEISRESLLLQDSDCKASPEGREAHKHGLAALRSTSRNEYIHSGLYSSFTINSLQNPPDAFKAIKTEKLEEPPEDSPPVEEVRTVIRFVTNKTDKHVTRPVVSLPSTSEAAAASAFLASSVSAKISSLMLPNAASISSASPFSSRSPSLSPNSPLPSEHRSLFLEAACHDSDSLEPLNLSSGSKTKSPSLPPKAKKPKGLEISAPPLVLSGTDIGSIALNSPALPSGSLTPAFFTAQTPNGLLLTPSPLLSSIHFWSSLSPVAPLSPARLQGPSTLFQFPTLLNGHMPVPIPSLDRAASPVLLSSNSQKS
# Method in brief: as §1
# Chain of SPIB (Q01892 whole entry): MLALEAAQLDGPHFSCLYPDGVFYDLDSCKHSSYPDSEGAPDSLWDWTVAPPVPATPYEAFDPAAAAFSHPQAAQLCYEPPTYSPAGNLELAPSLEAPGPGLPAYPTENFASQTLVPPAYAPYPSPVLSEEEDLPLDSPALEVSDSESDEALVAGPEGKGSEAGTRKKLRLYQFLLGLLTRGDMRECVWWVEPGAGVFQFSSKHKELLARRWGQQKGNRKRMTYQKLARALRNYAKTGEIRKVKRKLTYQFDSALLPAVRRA
# Chain of ELF1 (P32519 whole entry): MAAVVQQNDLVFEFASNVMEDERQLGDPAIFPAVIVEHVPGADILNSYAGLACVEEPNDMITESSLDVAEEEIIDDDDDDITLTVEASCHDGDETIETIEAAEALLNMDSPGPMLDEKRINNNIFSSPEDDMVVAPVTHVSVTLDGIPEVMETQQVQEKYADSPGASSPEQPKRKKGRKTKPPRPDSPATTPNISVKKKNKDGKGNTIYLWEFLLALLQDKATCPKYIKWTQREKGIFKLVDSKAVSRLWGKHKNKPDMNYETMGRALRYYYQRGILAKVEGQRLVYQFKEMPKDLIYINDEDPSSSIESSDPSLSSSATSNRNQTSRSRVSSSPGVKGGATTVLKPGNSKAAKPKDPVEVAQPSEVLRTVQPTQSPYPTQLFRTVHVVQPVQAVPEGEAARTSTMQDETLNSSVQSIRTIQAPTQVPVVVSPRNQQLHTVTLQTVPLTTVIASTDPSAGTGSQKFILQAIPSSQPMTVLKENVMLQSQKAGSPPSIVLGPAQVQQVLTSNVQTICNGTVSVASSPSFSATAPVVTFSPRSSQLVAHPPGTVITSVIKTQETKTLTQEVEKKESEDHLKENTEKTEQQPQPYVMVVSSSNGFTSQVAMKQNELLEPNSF
sequence,measurement,setting,value
TTCTAT,binding signal,FLI1,"1.4 fold enrichment (6-mer frequency, TF over GST control)"
same,binding signal,ELK1,"1.49 fold enrichment (6-mer frequency, TF over GST control)"
same,binding signal,GABPA,"1.31 fold enrichment (6-mer frequency, TF over GST control)"
same,binding signal,ERG,"1.26 fold enrichment (6-mer frequency, TF over GST control)"
same,binding signal,ELF1,"1.46 fold enrichment (6-mer frequency, TF over GST control)"
same,binding signal,EHF,"1.42 fold enrichment (6-mer frequency, TF over GST control)"
same,binding signal,SPI1,"1.36 fold enrichment (6-mer frequency, TF over GST control)"
same,binding signal,SPIB,"1.41 fold enrichment (6-mer frequency, TF over GST control)"
same,binding signal,ELK3,"1.35 fold enrichment (6-mer frequency, TF over GST control)"

# Reference: article PMC7862700, “An all-to-all approach to the identification of sequence-specific readers for epigenetic DNA modifications on cytosine”
